Experimental findings from PubChem BioAssay (NCATS) are described below.

For experiment [1], the system named is MKL-1. The experiment is described as follows: qHTS assay to identify novel small-molecules to repurpose for Merkel cell carcinoma treatment (AID 1296009). Also: nearly all actives have a fitted effect of over 60% in size. Also: potency is read from the fitted curve at half-maximal effect. Particulars: MCC and control cell lines, CellTiter-Glo viability, 72 h; series mostly up to 46 µM. The essentials: (§1)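 CellTiter-Glo luminescence after 72 hr compound exposure at 37 degree celsius gave cell viability. Libraries NPC and MIPE were run as 8- and 11-point dose responses; RLUs normalized to DMSO (negative) and no-cell (cytotoxicity) controls.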

Experiment [2] has as its system MKL-2. The description is as above. Particulars: MCC and control cell lines, CellTiter-Glo viability, 72 h; series mostly up to 46 µM. The essentials: as §1
For orientation: ATP-based viability assays read luminescence as a measure of living cells.

In experiment [3] the test system is UISO. The experiment is described as above. Particulars: MCC and control cell lines, CellTiter-Glo viability, 72 h; series mostly up to 46 µM. The essentials:
as §1

The subject of experiment [4] is WaGa. Described as above. The settings on record: MCC and control cell lines, CellTiter-Glo viability, 72 h; series mostly up to 46 µM. The essentials:
as §1

Experiment [5] has as its system C33A. The experiment is described as follows: Primary qHTS to identify gynecologic anti-cancer compounds using libraries of approved drugs and bioactive compounds (AID 1345084). Also: nearly all actives have a fitted effect of over 55% in size. The settings on record: Gynecologic cancer cell panel viability, ATPlite luminescence, 48 h; series mostly up to 57.5 µM. The essentials: (§2)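 Measured: luminescence after ATPlite addition (15 min, RT). Exposure: 48 h, 37 C, 5% CO2.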
Background: In qHTS, concentration-response curves come from the screen itself.

The subject of experiment [6] is CAOV3. The description is as above. Particulars: Gynecologic cancer cell panel viability, ATPlite luminescence, 48 h; series mostly up to 57.5 µM. The essentials:
as §2

The test system of experiment [7] is CASKI. The experiment is described as above. The settings on record: Gynecologic cancer cell panel viability, ATPlite luminescence, 48 h; series mostly up to 57.5 µM. The essentials: as §2
Experiment [8] deals with Es-2. The description is as above. Particulars: Gynecologic cancer cell panel viability, ATPlite luminescence, 48 h; series mostly up to 57.5 µM. The essentials: as §2
Experiment [9] deals with HeLa. The experiment is described as above. The settings on record: Gynecologic cancer cell panel viability, ATPlite luminescence, 48 h; series mostly up to 57.5 µM. The essentials:
as §2

In experiment [10] the test system is Hek293T. Described as above. The settings on record: Gynecologic cancer cell panel viability, ATPlite luminescence, 48 h, control line for the selectivity index; series mostly up to 57.5 µM. The essentials: as §2
For experiment [11], the system named is JEG-3. The experiment is described as above. Particulars: Gynecologic cancer cell panel viability, ATPlite luminescence, 48 h; series mostly up to 57.5 µM. The essentials:
as §2

Experiment [12] relates to OV90. The experiment is described as above. The settings on record: Gynecologic cancer cell panel viability, ATPlite luminescence, 48 h; series mostly up to 57.5 µM. The essentials: as §2
Experiment [13] deals with PA-1. The experiment is described as above. The settings on record: Gynecologic cancer cell panel viability, ATPlite luminescence, 48 h; series mostly up to 57.5 µM. The essentials:
as §2

The subject of experiment [14] is SKOV3. Described as above. Particulars: Gynecologic cancer cell panel viability, ATPlite luminescence, 48 h; series mostly up to 57.5 µM. The essentials: as §2
Experiment [15] has as its system Tov-21-G. The experiment is described as above. Particulars: Gynecologic cancer cell panel viability, ATPlite luminescence, 48 h; series mostly up to 57.5 µM. The essentials:
as §2

Experiment [16] deals with Tov112D. The experiment is described as above. The settings on record: Gynecologic cancer cell panel viability, ATPlite luminescence, 48 h; series mostly up to 57.5 µM. The essentials: as §2
Experiment [17] in a line: Drug repurposing screens with cells derived from glioblastoma tumor samples (AID 1345199). Also: nearly all actives have a fitted effect of over 40% in size. The settings on record: GBM patient neurospheres viability, ATP luminescence, 48 h. The essentials:
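Primary testing used CD133+ neurospheres from four GBM patients, seven concentrations, 48 h exposure and ATP-based viability; confirmation added three slower-growing patient lines.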

Where [18] appears, read: at 45.9 µM (top of the series), tumour line B.
[19] abbreviates: at 45.9 µM (top of the series), tumour line D.
Setting [20] is: at 46 µM (top of the series), tumour line A.
The mark [21] stands for this setting: at 46.1 µM (top of the series), tumour line C.

Inconclusive results are not listed. A number with no mark means an inactive call. Activity calls are given as the source filed them. Calls follow the shape of the dose curve; as a rule, active = well fitted curve in the direction sought with a large enough effect; inconclusive = small, poorly fitted or top-dose-only effect, or another doubt; inactive = no such curve, though single readings can be large; an effect the other way counts as inactive or inconclusive.
% is scaled to controls: 0 for no effect and ±100 for the full control effect.

Take `C[C@@H](O)[C@H]1C(=O)N2C(C(=O)O)=C(S[C@@H]3CN[C@H](C(=O)N(C)C)C3)[C@H](C)[C@H]12`: the Potency entry in [1], in experiment [2], in experiment [3], in experiment [4], in experiment [5] and in experiment [6] was “inactive” throughout. In addition, the Potency entry in experiment [7], in experiment [8], in experiment [9], in experiment [10], in experiment [11] and in experiment [12] was “inactive” each time. The Potency entry in [13], in experiment [14], in [15] and in experiment [16] was “inactive” in each case. In addition, the activity, negative = cell killing in experiment [17] (setting [18]) was -4.52%; in experiment [17] (setting [19]) it was 4.08%; in experiment [17] (setting [20]), -23.7%; in [17] (setting [21]), -22.4%.

In the case of `CC(=O)c1ccc(S(=O)(=O)NC(=O)NC2CCCCC2)cc1`, the Potency result in experiment [1], in experiment [2], in [3], in [4], in [5] and in experiment [6] was “inactive” each time. Further, the Potency result in experiment [7], in [8], in experiment [9], in experiment [10], in experiment [11] and in [12] was “inactive” each time. The Potency result in experiment [13], in experiment [14], in experiment [15] and in experiment [16] was “inactive” each time. Besides, the activity, negative = cell killing in experiment [17] (setting [18]) was -1.16%; in experiment [17] (setting [19]), 0.333%; in experiment [17] (setting [20]), -21.5%; in experiment [17] (setting [21]) it was -21%.

For the compound `CC=CC[C@@H](C)C(=O)[C@H]1C(=O)N[C@@H](C(C)C)C(=O)N(C)CC(=O)N(C)[C@@H](CC(C)C)C(=O)N[C@@H](C(C)C)C(=O)N(C)[C@@H](CC(C)C)C(=O)N[C@@H](C)C(=O)N[C@H](C)C(=O)N(C)[C@@H](CC(C)C)C(=O)N(C)[C@@H](CC(C)C)C(=O)N(C)[C@@H](C(C)C)C(=O)N1C`, the Potency entry in [1], in experiment [2], in experiment [3] and in experiment [4] was “inactive” each time.

As for `CC(C)(C)OC(=O)N[C@H]1CCCCCC=C[C@@H]2C[C@@]2(C(=O)NS(=O)(=O)C2CC2)NC(=O)[C@@H]2C[C@@H](OC(=O)N3Cc4cccc(F)c4C3)CN2C1=O`, the Potency entry in [1], in experiment [2], in experiment [3], in [4], in [5] and in experiment [6] was “inactive” each time. Besides, the Potency result in experiment [7], in experiment [8], in experiment [9], in experiment [10], in experiment [11] and in [12] was “inactive” throughout. For the same compound, the Potency entry in experiment [13], in experiment [14], in [15] and in [16] was “inactive” in each case.

For `O=c1ccn([C@@H]2O[C@H](CO)[C@H](O)[C@H]2O)c(=O)[nH]1`, the Potency result in experiment [1], in experiment [2], in [3] and in [4] was “inactive” in each case.

In the case of `Nc1ncnc2c1ncn2[C@@H]1O[C@H](CO)C[C@@H]1O`, the Potency result in [1], in [2] and in experiment [3] was “inactive” throughout. The Potency in experiment [4] is 14.8 µM (active).

Take `CC1(C)CCC[C@@]2(C)[C@@H]1CC[C@@]1(C)OC(=O)C[C@H]21`: the Potency result in experiment [1], in experiment [2], in experiment [3] and in [4] was “inactive” each time.

For the compound `O=C1NC(=O)C(=Cc2ccc(-c3ccc(F)cc3)o2)S1`, the Potency entry in experiment [1], in [2], in [3] and in experiment [4] was “inactive” in each case.

In the case of `N#CC1(c2ccc(NC(=O)c3cccnc3NCc3ccncc3)cc2)CCCC1`, the Potency result in [1], in experiment [2], in experiment [3] and in experiment [4] was “inactive” in each case.

In the case of `NC(=O)[C@@H](CCC(F)(F)F)N(Cc1ccc(-c2ncon2)cc1F)S(=O)(=O)c1ccc(Cl)cc1`, the Potency entry in [1], in experiment [2], in experiment [3] and in [4] was “inactive” in each case.

For the compound `CNC(=O)c1ccc2cc(C3(O)CCn4cncc43)ccc2c1` (configuration not stated), the Potency entry in experiment [1], in experiment [2], in experiment [3], in experiment [4], in experiment [5] and in experiment [6] was “inactive” in each case. In addition, the Potency entry in [7], in experiment [8], in [9], in experiment [10], in experiment [11] and in [12] was “inactive” throughout. Moreover, the Potency result in [13], in experiment [14], in [15] and in [16] was “inactive” throughout.

In the case of `O=c1c(-c2ccc(O)cc2)coc2cc(O[C@@H]3O[C@H](CO)[C@H](O)[C@H](O)[C@H]3O)ccc12`, the Potency entry in experiment [1], in experiment [2], in experiment [3] and in experiment [4] was “inactive” in each case.

`O=C(Nc1ccccc1Br)N[C@@H]1CCN(c2ccc(C(F)(F)F)cn2)C1`: the Potency entry in experiment [1], in experiment [2], in experiment [3] and in [4] was “inactive” each time.

With `COc1ccc(-n2c(C)c([N+](=O)[O-])c3ccc(O)cc32)cc1`, the Potency result in experiment [1], in experiment [2], in [3] and in experiment [4] was “inactive” throughout.

For the compound `Cc1ccccc1C(C(=O)NC1CCCCC1)N(C(=O)Cn1ccnc1C)c1cccc(F)c1` (configuration not stated), the Potency entry in experiment [1], in experiment [2], in [3], in experiment [4], in [5] and in experiment [6] was “inactive” in each case. Also, the Potency entry in experiment [7], in experiment [8], in [9], in [10], in experiment [11] and in experiment [12] was “inactive” each time. For the same compound, the Potency entry in experiment [13], in experiment [14], in [15] and in [16] was “inactive” throughout.

With `CC(C)NCC(O)COc1cccc2[nH]ccc12` (configuration not stated), the Potency entry in experiment [1], in experiment [2], in [3], in experiment [4], in experiment [5] and in [6] was “inactive” throughout. For the same compound, the Potency entry in [7], in experiment [8], in experiment [9], in experiment [10], in experiment [11] and in experiment [12] was “inactive” in each case. In addition, the Potency entry in experiment [13], in [14], in experiment [15] and in experiment [16] was “inactive” throughout. In addition, the activity, negative = cell killing in experiment [17] (setting [18]) was -5.39%; in [17] (setting [19]), -14.8%; in experiment [17] (setting [20]) it was -24.6%; in experiment [17] (setting [21]), 1.52%.

As for `C[N+](C)(C)CC(=O)O`, the Potency result in experiment [1], in experiment [2], in [3], in [4], in experiment [5] and in experiment [6] was “inactive” each time. Further, the Potency entry in [7], in [8], in experiment [9], in [10], in [11] and in [12] was “inactive” each time. In addition, the Potency result in [13], in experiment [14], in experiment [15] and in [16] was “inactive” each time.

With `CC[C@H]1OC(=O)[C@H](C)C(=O)[C@H](C)[C@@H](O[C@H]2O[C@H](C)C[C@H](N(C)C)[C@@H]2O)[C@](C)(OC)C[C@@H](C)C(=O)[C@H](C)[C@H]2N(CCCCn3cnc(-c4cccnc4)c3)C(=O)O[C@]12C`, the Potency result in experiment [1], in experiment [2], in experiment [3] and in experiment [4] was “inactive” throughout.

In the case of `C=C1C(=O)OC(CCCCCCCC)C1C(=O)O` (configuration not stated), the Potency result in [1], in experiment [2], in experiment [3] and in experiment [4] was “inactive” throughout.
